Reference: publication PMC11062922 (Nature Chemical Biology, 2023)
Where two headings read alike, the source gives them in different places.

Assays:
Parameters in all cases: species or system human, MV4-11 + K-562 + COLO205 + SK-N-BE2 + OVCAR-8
CSNK1E = settings: compound concentrations:0.3nM, 1nM, 3nM, 10nM, 30nM, 100nM, 300nM, 1000nM,R2:0.89444069129231096,slope:0.86279178326481998,EC50 Standard Error, by the legend:Standard error of the EC50 estimation as provided by the drc package.
MAPK14 = settings: compound concentrations:0.3nM, 1nM, 3nM, 10nM, 30nM, 100nM, 300nM, 1000nM,R2:0.95433345689641902,slope:0.62517275376181303,EC50 Standard Error, by the legend:Standard error of the EC50 estimation as provided by the drc package.
MAPKAPK2 = settings: compound concentrations:0.3nM, 1nM, 3nM, 10nM, 30nM, 100nM, 300nM, 1000nM,R2:0.91890870064253904,slope:1.05096662120135,EC50 Standard Error, by the legend:Standard error of the EC50 estimation as provided by the drc package.
RIPK2 = settings: compound concentrations:0.3nM, 1nM, 3nM, 10nM, 30nM, 100nM, 300nM, 1000nM,R2:0.98843771673654501,slope:0.97698272947785902,EC50 Standard Error, by the legend:Standard error of the EC50 estimation as provided by the drc package.
RIPK3 = settings: compound concentrations:0.3nM, 1nM, 3nM, 10nM, 30nM, 100nM, 300nM, 1000nM,R2:0.88646274803772895,slope:5.0878054739021197,EC50 Standard Error, by the legend:Standard error of the EC50 estimation as provided by the drc package.
SPR = settings: compound concentrations:0.3nM, 1nM, 3nM, 10nM, 30nM, 100nM, 300nM, 1000nM,R2:0.99512909296274499,slope:1.24359258072984,EC50 Standard Error, by the legend:Standard error of the EC50 estimation as provided by the drc package.
TGFBR2 = settings: compound concentrations:0.3nM, 1nM, 3nM, 10nM, 30nM, 100nM, 300nM, 1000nM,R2:0.95772159417417102,slope:0.90025260883160396,EC50 Standard Error, by the legend:Standard error of the EC50 estimation as provided by the drc package.
TESK2 = settings: read-out: apparent Kd; compound concentrations:100 nM and 1000 nM (sheet 'Samples'); n = 1
IGF1R = settings: read-out: apparent Kd, compound concentrations: 100 nM and 1000 nM (sheet 'Samples'), n = 1
INSR = settings: read-out: apparent Kd, compound concentrations: 100 nM and 1000 nM (sheet 'Samples'), n = 1
NEK2 = settings: read-out: apparent Kd, compound concentrations: 100 nM and 1000 nM (sheet 'Samples'), n = 1
AGK = settings: read-out: apparent Kd, compound concentrations: 100 nM and 1000 nM (sheet 'Samples'), n = 1
ARAF = settings: read-out: apparent Kd, compound concentrations: 100 nM and 1000 nM (sheet 'Samples'), n = 1
BRAF = settings: read-out: apparent Kd, compound concentrations: 100 nM and 1000 nM (sheet 'Samples'), n = 1
ERBB3 = settings: read-out: apparent Kd, compound concentrations: 100 nM and 1000 nM (sheet 'Samples'), n = 1
MAP2K3 = settings: read-out: apparent Kd, compound concentrations: 100 nM and 1000 nM (sheet 'Samples'), n = 1
MAP3K2 = settings: read-out: apparent Kd, compound concentrations: 100 nM and 1000 nM (sheet 'Samples'), n = 1
MAP3K5 = settings: read-out: apparent Kd, compound concentrations: 100 nM and 1000 nM (sheet 'Samples'), n = 1
PIK3C2B = settings: read-out: apparent Kd, compound concentrations: 100 nM and 1000 nM (sheet 'Samples'), n = 1
PYGL = settings: read-out: apparent Kd, compound concentrations: 100 nM and 1000 nM (sheet 'Samples'), n = 1
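Wherever EC50 is given: competition pulldown with Kinobeads ε in cell lysates, inhibitor preincubated 45 min at 4 °C, bound kinases quantified by LC–MS/MS against DMSO control.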
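Wherever Kd is given: competition pulldown with Kinobeads ε in cell lysates, inhibitor preincubated 45 min at 4 °C, bound kinases quantified by LC–MS/MS against DMSO control.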

## Cl.NCc1ccc(-c2nc(-c3ccc(Cl)c(O)c3)c(-c3ccncc3)[nH]2)cc1 [SB-476429-A]
CSNK1E
  EC50: 642 nM
CSNK1E; read-out: apparent Kd
  Kd: 642 nM
MAPK14
  EC50: 174 nM
MAPK14; read-out: apparent Kd
  Kd: 174 nM
MAPKAPK2
  EC50: 174 nM
MAPKAPK2; read-out: apparent Kd
  Kd: 174 nM
RIPK2
  EC50: 55.9 nM
RIPK2; read-out: apparent Kd
  Kd: 28.8 nM
RIPK3
  EC50: 296 nM
RIPK3; read-out: apparent Kd
  Kd: 289 nM
SPR
  EC50: 32.8 nM
SPR; read-out: apparent Kd
  Kd: 32.8 nM
TGFBR2
  EC50: 871 nM
TGFBR2; read-out: apparent Kd
  Kd: 767 nM

## Cc1cccc(-c2nc(Nc3ccncc3)c3sccc3n2)n1 [GW869641X]
TESK2
  potency estimated from few doses: 1880 nM

## COc1ccc(Nc2ncc(C#N)c(Nc3ccccc3C(N)=O)n2)cc1N1CCN(C)CC1.Cl [GSK1558669A]
IGF1R; CATDS: 6.9220248980982396E-3
  potency estimated from few doses: 752 nM
INSR; CATDS: 7.0439666537016601E-3
  potency estimated from few doses: 692 nM
NEK2; CATDS: 6.7574361761292799E-3
  potency estimated from few doses: 849 nM

## Cn1ncc2c(N)ncnc21 [SKF-18267]
AGK; CATDS: 3.9029734313372399E-3
  potency estimated from few doses: 1420 nM
ARAF; CATDS: 4.8255610001080402E-3
  potency estimated from few doses: 874 nM
BRAF; CATDS: 3.54255463702716E-3
  potency estimated from few doses: 1870 nM
ERBB3; CATDS: 3.9998602619286698E-3
  potency estimated from few doses: 1340 nM
IGF1R; CATDS: 4.3813441316225901E-3
  potency estimated from few doses: 1080 nM
INSR; CATDS: 4.5573832930641796E-3
  potency estimated from few doses: 986 nM
MAP2K3; CATDS: 4.14742483783686E-3
  potency estimated from few doses: 1220 nM
MAP3K2; CATDS: 4.2783500511549997E-3
  potency estimated from few doses: 1140 nM
MAP3K5; CATDS: 4.32123334572214E-3
  potency estimated from few doses: 1110 nM
NEK2; CATDS: 4.6073088162857699E-3
  potency estimated from few doses: 964 nM
PIK3C2B; CATDS: 6.2624130491241497E-3
  potency estimated from few doses: 539 nM
PYGL; CATDS: 4.6532954394714601E-3
  potency estimated from few doses: 943 nM

## O=C(O)C(F)(F)F.O=C(O)C(F)(F)F.O=c1[nH]ccc2nc(N[C@@H]3CCCNC3)nc(Nc3ccc(S(=O)(=O)N4CCOCC4)cc3)c12.O=c1[nH]ccc2nc(N[C@@H]3CCCNC3)nc(Nc3ccc(S(=O)(=O)N4CCOCC4)cc3)c12 [GSK2177277A]
MAP2K3; CATDS: 6.4169710439364001E-3
  potency estimated from few doses: 1550 nM
MAP3K2; CATDS: 7.1783793001346102E-3
  potency estimated from few doses: 889 nM

## CCn1c(-c2cccnc2O)nc2cnccc21 [SB-736715]
PYGL; CATDS: 1.35129561389799E-2
  potency estimated from few doses: 1630 nM

## Nc1nc(Nc2ccccc2)cc(-c2ccc3c(N)n[nH]c3c2)n1 [GSK2225749A]
TESK2
  potency estimated from few doses: 1620 nM

## Cl.Cl.NC(CNC(=O)c1cc(Br)c(-c2ccnc3[nH]ccc23)s1)c1ccccc1.NC(CNC(=O)c1cc(Br)c(-c2ccnc3[nH]ccc23)s1)c1ccccc1 (stereo not shown) [GSK1322949A]
AGK; CATDS: 3.3484364918531399E-2
  potency estimated from few doses: 953 nM
ARAF; CATDS: 6.3043035692660204E-2
  potency estimated from few doses: 316 nM

## CC(C)N1CC(=O)N(C)c2cnc(Nc3cccc(S(=O)(=O)CCN4CCOCC4)c3)nc21 [BI00009348]
MAP3K5; CATDS: 5.27372855942096E-2
  potency estimated from few doses: 1550 nM

## CNCC1CCn2c(c(C3=C(c4cn(C)c5ccccc45)C(=O)NC3=O)c3ccccc32)C1 (stereo not shown) [RO0318676-000]
BRAF; CATDS: 2.6106742003508401E-2
  potency estimated from few doses: 2340 nM

## CNc1nccc(-c2ccc3c(N)n[nH]c3c2)n1 [GSK2206003A]
ERBB3; CATDS: 5.0565668903585798E-2
  potency estimated from few doses: 1580 nM

## CCC(CC)(CC)n1cnc2c(N)ncnc21 [SKF-97620]
PIK3C2B; CATDS: 4.5061031673298398E-2
  potency estimated from few doses: 395 nM
